The panel holds about 83,000 compounds, 20% with a hit somewhere; the sample as a whole holds those more often.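 The test compound was applied at a single concentration to cells in 96-well plates for 48 hours, and percent growth was recorded.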 A number with no mark means an inactive call. Calls of active or inactive are those of the source. The calls were made as follows: active = growth percent below 10; inactive = the rest.
System: MDA-MB-468 breast
Assay: NCI-60 one-dose screen, 48 h (100 = growth as untreated, 0 = no growth, -100 = all killed)
Details: 10 µM unless noted

Compound	growth
CCOC(=O)c1ccccc1SC(C[N+](=O)[O-])c1ccccc1 (stereo unspecified)	63.7%
CCCN(CCC)C(=O)[C@H](CC)[C@@H]1CC[C@@H](C)[C@@H]([C@H](C)[C@@H](O)[C@@H](C)C(=O)[C@H](CC)C2O[C@]3(C=C[C@@H](O)[C@]4(CC[C@@](C)([C@H]5CC[C@](O)(CC)[C@H](C)O5)O4)O3)[C@H](C)C[C@@H]2C)O1 (stereo partly specified)	-24.6% (active)
O=CNc1c(Cl)cc2c(c1Cl)Cc1cc([N+](=O)[O-])ccc1-2	-3.02% (active)
O=S(=O)(NCCCNc1cc(-c2cn(-c3ccccc3)nc2-c2ccccc2)ccn1)c1ccc(C(F)(F)F)cc1	40.7%
O=C(OC(CO)C(=O)NC12CC3CC(CC(C3)C1)C2)c1ccc(Cl)cc1 (stereo unspecified)	95.3%
OCc1cn(-c2ccc(Cl)cc2)nc1-c1ccc(O)cc1	107%
Nc1n[nH]c2cccc(C#Cc3cccc(NC(=O)c4cccc(OC(F)(F)F)c4)c3)c12	106%
C=C[C@]1(C)C=C2C(=O)[C@@]3(O)OC[C@@]4(CCCC(C)(C)C43O)C2(O)C(O)C1 (stereo partly specified)	-18.7% (active)
CC(=O)c1cc(C(=O)c2ccc3c(c2)Sc2ccccc2N3)c2c(C)cccn12	14%
CCN(CC)CCCCNc1ccc(NCCCCN(CC)CC)c2c1C(=O)c1ccccc1C2=O	106%
C[C@@H](CO)[C@@H]1CC[C@]2(C(=O)N3CCN(C)CC3)CC[C@]3(C)[C@H](CC[C@@H]4[C@@]5(C)CC[C@H](O)C(C)(C)[C@@H]5CC[C@]43C)[C@@H]12	61%
